CSC inhib – blocks cancer stem cells; cancer stem cell-like cells viability, luminescence; hit rate 1.1% among 300,000; inhibition, % at 7.5 µM; AID 2717; in the data active = inhibition above about 75%; tested in HMLE shEcad cells
Mdm2-MdmX inh – inhibitors of human Mdm2/MdmX interaction; SaOS-2 split-luciferase Mdm2/MdmX complementation, luminescence; inhibition, % at 8 µM; hit rate 3% among 330,000;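 active = inhibition of at least 50% at 8 µM in the primary screen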
MPTP block – inhibitors of mitochondrial permeability transition pore; isolated mouse mitochondria, Ca2+ swelling absorbance, 30 min; inhibition, % at 10 µM; hit rate 1.4% among 360,000; AID 602449;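 active = inhibition of 50% or more, scaled per plate between neutral and stimulator controls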
Beta apoptosis – blocks beta cell apoptosis; INS-1E cytokine-induced death, ATP luminescence, 48 h; percent of positive-control rescue, neutral wells zero; protection from apoptosis, % (concentration not given with the values); hit rate 0.8% among 300,000; AID 435005;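 active = Every replicate reaches about 75%, or at least half do and their mean reaches it too, limit read from the data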;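 also: higher means more ATP so stronger rescue from cytokine killing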
NR3A LBD binder – modulators (binders) of human NR3A ligand-binding domain. NR3A LBD differential scanning fluorimetry, Tm shift; 0% = protein alone, 100% = glycine-bound protein. Tm shift relative to glycine control, % at 25 µM. hit rate 2.5% among 340,000. AID 1259313;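 active = melting temperature shift of at least 10% of the positive control shift, at one fixed dose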
SKKanGAS inh – blocks kanamycin growth of S. pyogenes SKKanGAS strain; BacTiter-Glo, 6 h; AID 1662; hit rate 1.3% among 300,000; inhibition, % at 7.5 µM;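 active = mean replicate score, as percent of positive control median, at least 50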;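 also: strain carries kanamycin resistance gene driven by streptokinase promoter and grows in 40 µg/ml kanamycin; loss of luminescence reflects streptokinase promoter inhibition or plain growth inhibition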
Of the large screens only hits and unclear results are named; the others gave an inactive call. Only some compounds are listed: those with a hit (about 6.9% of all), similar ones and a draw of the others.

O=C(CSc1ccc(F)cc1)NC(=O)NCc1ccccc1	none
O=C(O)COc1ccccc1C=NNc1ccc([N+](=O)[O-])cc1S(=O)(=O)Nc1ccc(Cl)cc1	NR3A LBD binder 24 (no result: SKKanGAS inh)
O=C(NCc1cccnc1)c1cc(C2CCCN(S(=O)(=O)c3ccccc3)C2)on1 (configuration not stated)	none (no result: CSC inhib, Mdm2-MdmX inh, Beta apoptosis, NR3A LBD binder, SKKanGAS inh)
CCOc1cc(/C=N/NC(=O)C(=O)N/N=C/c2ccc(O)c(OCC)c2)ccc1O	none
COc1cc(OC)cc(C(=O)N[C@@H](CCSC)c2nc3ccccc3[nH]2)c1	none
COc1cc(/C=C2\SC(=S)N(Nc3ncc(C(F)(F)F)cc3Cl)C2=O)ccc1O	NR3A LBD binder 14
CCn1nc(C(=O)Nc2cc(Cl)ccc2-n2cncn2)c2ccccc2c1=O	none
Oc1ccc(/C=N/Nc2nc(-c3cccnc3)nc3ccccc23)c(O)c1	NR3A LBD binder 16
Cc1ccc(CSc2nc3sc(C)c(C)c3c(=O)n2Cc2ccco2)cc1	CSC inhib inconclusive, SKKanGAS inh 78
COc1nc(Cl)cn(-c2ccc(C)cc2)c1=O	none
Cc1c(Cl)c([N+](=O)[O-])nn1CCCC(=O)Nc1cccc(O)c1	NR3A LBD binder 12 (no result: Beta apoptosis)
CCOc1ccc(OCCC(=O)OC(C)C(=O)Nc2ccc(C(C)=O)cc2)cc1 (configuration not stated)	NR3A LBD binder 20
CC(=O)Nc1nc2ccccc2n1CCOc1ccccc1	SKKanGAS inh 63
Cc1ccc(C(=O)N2CCCCC2)cc1S(=O)(=O)N1CCCCCC1	none
O=C(Nc1ccc2nc(-c3cccs3)[nH]c2c1)c1cccs1	NR3A LBD binder 26
COc1cc(Br)cc(/C=N/NC(=O)Cc2ccccc2)c1O	SKKanGAS inh 109
N/C(=N\OC(=O)/C=C/c1ccccc1)c1ccncc1	none
COc1ccccc1COC(=O)c1cccc(S(=O)(=O)N2CCCC2)c1	none (no result: CSC inhib, Beta apoptosis, SKKanGAS inh)
CC(NC(=O)C1CCC(C(=O)NC(C)c2ccccc2)CC1)c1ccccc1 (configuration not stated)	CSC inhib 110, Beta apoptosis 238
COc1ccc(C(=O)Cn2nnc(-c3ccccc3NC(=O)c3ccco3)n2)cc1	SKKanGAS inh 55
CCOc1ccccc1C(=O)N(Cc1sccc1C)C1CCS(=O)(=O)C1 (configuration not stated)	none
Cc1ccc2c(c1)C(=O)C(=O)N2CC1COc2ccccc2O1 (configuration not stated)	none
O=C(CSc1ccc2ccccc2c1Br)Nc1cccc(S(=O)(=O)NC2=NCCCCC2)c1	CSC inhib 91, NR3A LBD binder 12
CCN(CC)S(=O)(=O)c1ccc(C(=O)Nn2cnnc2)cc1	none
Cc1cc(OCC(=O)NNC(=S)NCC2CCCO2)cc(C)c1Cl (configuration not stated)	none
COc1cc(/C=N/NC(=O)c2sc(N)c(C#N)c2C)cc(Br)c1O	NR3A LBD binder 16 (no result: CSC inhib)
O=C(COc1ccccc1)Nc1nnc(-c2ccc3c(c2)CCCC3)o1	SKKanGAS inh 89
O=C(Nc1cccc(S(=O)(=O)N2CCCC2)c1)c1cc(=O)[nH]c2ccccc12	none (no result: CSC inhib, SKKanGAS inh)
Cc1ccc(C(=O)Nc2cccc(S(=O)(=O)N3CCCC3)c2)o1	none (no result: SKKanGAS inh)
COc1ccc(NC(=O)c2cc3ccccc3[nH]2)cc1	NR3A LBD binder 24
COc1cc(/C=C2\SC(=O)NC2=O)ccc1OCC(=O)N1CCOCC1	none (no result: SKKanGAS inh)
O=C(CSCc1c(F)cccc1Cl)NCc1cccnc1	NR3A LBD binder 12
COc1ccc(NC(=O)c2cc(-c3ccccc3OC)on2)cc1	CSC inhib 80 (no result: Mdm2-MdmX inh)
CCOc1ccc(N2CC(C(=O)Nc3ccccc3C(=O)NC3CC3)CC2=O)cc1 (configuration not stated)	none (no result: Beta apoptosis)
O=S(=O)(c1ccc(F)cc1)N1CCN(S(=O)(=O)c2cc(F)ccc2F)CC1	none
CCOC(=O)NC(=O)/C(N=Nc1ccc(C(F)(F)F)cc1)=C(\C)O	NR3A LBD binder 154
COc1ccc(-c2nc3ccc(C)cn3c2Cc2cccc(Cl)c2)cc1OC	none (no result: CSC inhib, Mdm2-MdmX inh, Beta apoptosis, NR3A LBD binder, SKKanGAS inh)
CN1CCN(C2Cc3ccccc3Sc3cc(C(F)(F)F)ccc32)CC1 (configuration not stated)	CSC inhib inconclusive (no result: MPTP block)
COC(=O)c1ccc(NC(=O)c2cccnc2)cc1	Beta apoptosis 110
CCOC(=O)C1=C(C)NC(C)=C(C(=O)OCC)C1c1cccc([N+](=O)[O-])c1	none (no result: CSC inhib, Mdm2-MdmX inh, Beta apoptosis, NR3A LBD binder, SKKanGAS inh)
Cc1c([N+](=O)[O-])cc(C(=O)Nc2ccc(NC(=O)c3ccco3)cc2)cc1[N+](=O)[O-]	NR3A LBD binder 25 (no result: Beta apoptosis)
CCOC(=O)c1c(NC(=O)CN2CCN(C)CC2)sc(C(=O)Nc2ccccc2)c1C	CSC inhib 79
Cc1ccc(S(=O)(=O)N2CCN(C(=O)c3cc(S(=O)(=O)N4CCOCC4)ccc3Cl)CC2)c(C)c1	NR3A LBD binder 12 (no result: CSC inhib, Mdm2-MdmX inh, Beta apoptosis, SKKanGAS inh)
Cc1ccccc1C(=O)Nc1ccc(O)c2c(=O)cc(-c3ccccc3Cl)oc12	none
COc1ccc(NC(=O)NCCc2cccc(Cl)c2)cc1OC	NR3A LBD binder 16
CC(=O)Nc1ccc(S(=O)(=O)N(C)CC(=O)OCC(=O)N2CCCC2=O)cc1	NR3A LBD binder 17
C=CCn1c(SCC(=O)N(CCO)CCO)nc2sc3c(c2c1=O)CCC3	none
CCN(C(=O)c1c([N+](=O)[O-])cnn1C)c1ccccc1	none (no result: CSC inhib, Mdm2-MdmX inh, Beta apoptosis, NR3A LBD binder, SKKanGAS inh)
O=C1CCC2(CCCCC2)N1	none (no result: CSC inhib, Mdm2-MdmX inh, Beta apoptosis, SKKanGAS inh)
Cc1ccc(-c2nnc(N3CCOCC3)c3ccccc23)cc1S(N)(=O)=O	none (no result: CSC inhib, Beta apoptosis)
O=C(Nc1cccnc1)c1cccnc1	Beta apoptosis 105
O=[N+]([O-])c1cc(/C=N/Nc2nc3ccccc3[nH]2)c(O)cc1O	Beta apoptosis 94, SKKanGAS inh 97 (no result: Mdm2-MdmX inh, MPTP block)
CCCOc1cccc(-c2cc(C(=O)N/N=C/c3cccnc3)c3ccccc3n2)c1	none (no result: SKKanGAS inh)
CC1=C(C(=O)OCc2ccccc2)C(c2cccc([N+](=O)[O-])c2)NC(=O)N1 (configuration not stated)	none
COc1cccc(CC(O)CC2c3c(cc4c(c3OC)OCO4)CCN2C)c1 (configuration not stated)	none (no result: CSC inhib, Mdm2-MdmX inh, Beta apoptosis, SKKanGAS inh)
N#C/C(=C(/O)CN1CCCCC1)c1nc(-c2ccc(Cl)cc2)cs1	none
O=c1c2cn[nH]c2nc(SCc2ccccc2F)n1-c1ccc(Br)cc1	CSC inhib 105
O=C(NCCC1=CCCCC1)c1c(O)nc2ccccn2c1=O	none
CCOc1cc(/C=N/N=C(N)N)ccc1OCc1ccc(Cl)cc1	CSC inhib 106 (no result: Mdm2-MdmX inh)
O=C(Nc1ccc(Br)cc1)c1ccc2ncsc2c1	NR3A LBD binder 27
CC(c1nnc(SCC(=O)c2c(N)n(C3CC3)c(=O)[nH]c2=O)n1-c1ccc(F)cc1)N(C)C (configuration not stated)	none (no result: CSC inhib, SKKanGAS inh)
COC1CCCN(Cc2cn(C)nc2-c2ccc(Oc3ccccc3)cc2)C1 (configuration not stated)	none
COc1cc(NS(=O)(=O)c2ccc(Nc3nc(-c4cccc([N+](=O)[O-])c4)cs3)cc2)nc(OC)n1	NR3A LBD binder 29
O=C(Cc1ccc(Cl)cc1)Nc1ccc(CN2CCCCC2)cc1	none
CCC(C)(C)NC(=O)C(c1ccc(OC)cc1)N(C(=O)CCC(=O)Nc1cc(C)on1)c1ccc2c(c1)OCCO2 (configuration not stated)	none
